Data: PubChem BioAssay (EPA / NIEHS)
Where “and” joins values, the source holds several entries; their conditions need not be identical. Equal values may be shown once. The source holds several records for some structures; these can differ, active in one and inactive in another. Calls of active or inactive are those of the source. Rule for the calls: active = hit-call score of the fitted dose curve at least 0.9, where 1 is the maximum; inactive = score below 0.9.

Assays:
[1] = ATG_RORE_CIS: Attagene CIS-FACTORIAL HepG2 Assay for human RAR-related Orphan Receptor Element (RORE) (AID 2282959); settings: HepG2 Attagene cis-factorial RORE reporter, mRNA; actives raise or lower the signal
How it was run: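 Multiplexed reporter assay measuring mRNA induction from a cis promoter element in transiently transfected HepG2 cells after 24 h treatment. Detection via RT-PCR and capillary electrophoresis fluorescence; DMSO serves as baseline.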

[2] = ATG_Sox_CIS: Attagene CIS-FACTORIAL HepG2 Assay for human SRY-box transcription factor (SOX) (AID 2282960); settings: HepG2 Attagene cis-factorial SOX reporter, mRNA; actives raise or lower the signal
How it was run: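 Cells were transfected with reporter constructs under cis-regulatory promoters, then exposed to chemicals for 24 h. Reporter transcripts were quantified by fluorescence after RT-PCR and capillary electrophoresis; activity was fitted in both directions against DMSO.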

[3] = target: Transcription factor Sp1 (Homo sapiens) (UniProt P08047); experiment: ATG_Sp1_CIS: Attagene CIS-FACTORIAL HepG2 Assay for human Specificity Protein 1 (Sp1) (AID 2282961); settings: HepG2 Sp1 cis-reporter transcription, actives raise or lower the signal
How it was run: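 Measures mRNA induction of an Sp1-linked reporter in HepG2 cells 24 h post-dosing. Multiplexed reporters read by RT-PCR and capillary electrophoresis; DMSO serves as negative control and baseline.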

[4] = ATG_SREBP_CIS: Attagene CIS-FACTORIAL HepG2 Assay for human Sterol Regulatory Element Binding (SREBP) (AID 2282962); settings: HepG2 Attagene cis-factorial SREBP reporter, mRNA; actives raise or lower the signal
How it was run: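 Transfected HepG2 (cis-regulated reporter library, endogenous TFs) → compound 24 h → total RNA → oligo(dT) RT → reporter-specific PCR → FAM primer extension, HpaI cut → CE fluorescence. Fit bidirectional vs DMSO.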

[5] = target: Signal transducer and activator of transcription 3 (Homo sapiens) (UniProt P40763); experiment: ATG_STAT3_CIS: Attagene CIS-FACTORIAL HepG2 Assay for human Signal Transducer and Activator of Transcription 3 (STAT3) (AID 2282963); settings: HepG2, Attagene cis-factorial STAT3 reporter transcription; actives raise or lower the signal
How it was run: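 Endogenous STAT3-responsive cis-element activity was read in transiently transfected HepG2 cells after 24 h treatment. Reporter transcripts were quantified via RT-PCR and capillary electrophoresis, with DMSO as negative control and bidirectional curve fitting.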

[6] = ATG_TA_CIS: Attagene CIS-FACTORIAL HepG2 Assay for human TA Basal Promoter (AID 2282964); settings: HepG2 Attagene CIS-factorial TA basal promoter reporter; actives raise or lower the signal
How it was run: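 HepG2 cells transiently transfected with multiplexed cis-promoter reporter units, dosed 24 h. Reporter mRNA measured by RT-PCR, 6-FAM labelling, HpaI digestion and capillary electrophoresis; bidirectional fit versus DMSO baseline, serving as background control.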

[7] = ATG_TCF_b_cat_CIS: Attagene CIS-FACTORIAL HepG2 Assay for human T-Cell-Factor with beta-catenin (TCF/b-cat) (AID 2282965); settings: HepG2 TCF/beta-catenin cis-reporter transcription, actives raise or lower the signal
How it was run: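 Endogenous transcription factor activity is captured through cis-promoter reporter constructs transiently introduced into human HepG2 liver cells. Induced reporter mRNA is measured after 24 h and fitted bidirectionally relative to DMSO.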

[8] = ATG_TAL_CIS: Attagene CIS-FACTORIAL HepG2 Assay for human TAL Basal Promoter (AID 2282966); settings: HepG2 Attagene cis-factorial TAL promoter reporter; actives raise or lower the signal;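 note: background control endpoint measuring basal TAL promoter reporter mRNA not a specific factor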
How it was run: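 HepG2 cells were transiently transfected with promoter-driven multiplexed reporter units and dosed for 24 h. Reporter mRNA was measured by RT-PCR with capillary electrophoresis fluorescence; bidirectional fits used DMSO as baseline, serving as a background control.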

[9] = ATG_TGFb_CIS: Attagene CIS-FACTORIAL HepG2 Assay for human Transforming Growth Factor (TGF) (AID 2282967); settings: HepG2 Attagene CIS TGFb reporter, mRNA transcription; actives raise or lower the signal
How it was run: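 HepG2 cells transiently transfected with cis-promoter-driven multiplexed reporter units; 24 h compound exposure. Reporter mRNA measured by RT-PCR, 6-FAM labeling, HpaI digestion and capillary electrophoresis; bidirectional fit versus DMSO baseline.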

[10] = ATG_VDRE_CIS: Attagene CIS-FACTORIAL HepG2 Assay for human Vitamin D Receptor Element (VDRE) (AID 2282968); settings: HepG2 VDRE cis-reporter transcription, actives raise or lower the signal
How it was run: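 Reporter mRNA induction, quantified by capillary electrophoresis of fluorescently labelled RT-PCR products, was read 24 h after dosing HepG2 cells carrying transiently transfected cis-regulated reporter units; gain or loss relative to DMSO.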

Measured: AC50

Chain of Signal transducer and activator of transcription 3 (Homo sapiens) (P40763 whole entry, looked up): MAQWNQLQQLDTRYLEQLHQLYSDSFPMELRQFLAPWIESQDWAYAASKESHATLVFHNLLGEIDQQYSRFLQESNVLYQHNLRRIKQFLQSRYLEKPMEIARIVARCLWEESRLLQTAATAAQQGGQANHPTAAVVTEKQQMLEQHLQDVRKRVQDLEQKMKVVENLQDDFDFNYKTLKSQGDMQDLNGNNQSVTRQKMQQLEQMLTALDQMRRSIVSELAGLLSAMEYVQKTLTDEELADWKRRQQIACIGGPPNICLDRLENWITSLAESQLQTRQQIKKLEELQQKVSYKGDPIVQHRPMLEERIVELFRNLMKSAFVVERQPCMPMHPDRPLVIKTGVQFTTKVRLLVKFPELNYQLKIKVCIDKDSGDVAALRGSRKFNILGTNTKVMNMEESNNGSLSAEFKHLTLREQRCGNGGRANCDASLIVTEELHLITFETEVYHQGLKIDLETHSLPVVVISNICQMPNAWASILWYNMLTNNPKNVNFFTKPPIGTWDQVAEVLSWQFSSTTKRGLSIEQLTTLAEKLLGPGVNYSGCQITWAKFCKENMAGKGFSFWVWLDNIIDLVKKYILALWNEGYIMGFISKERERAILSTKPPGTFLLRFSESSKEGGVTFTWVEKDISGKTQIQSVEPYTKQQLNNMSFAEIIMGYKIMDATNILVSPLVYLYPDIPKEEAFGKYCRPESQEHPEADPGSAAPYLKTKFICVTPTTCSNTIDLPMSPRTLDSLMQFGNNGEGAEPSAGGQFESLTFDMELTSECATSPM
Chain of Transcription factor Sp1 (Homo sapiens) (P08047 whole entry, looked up): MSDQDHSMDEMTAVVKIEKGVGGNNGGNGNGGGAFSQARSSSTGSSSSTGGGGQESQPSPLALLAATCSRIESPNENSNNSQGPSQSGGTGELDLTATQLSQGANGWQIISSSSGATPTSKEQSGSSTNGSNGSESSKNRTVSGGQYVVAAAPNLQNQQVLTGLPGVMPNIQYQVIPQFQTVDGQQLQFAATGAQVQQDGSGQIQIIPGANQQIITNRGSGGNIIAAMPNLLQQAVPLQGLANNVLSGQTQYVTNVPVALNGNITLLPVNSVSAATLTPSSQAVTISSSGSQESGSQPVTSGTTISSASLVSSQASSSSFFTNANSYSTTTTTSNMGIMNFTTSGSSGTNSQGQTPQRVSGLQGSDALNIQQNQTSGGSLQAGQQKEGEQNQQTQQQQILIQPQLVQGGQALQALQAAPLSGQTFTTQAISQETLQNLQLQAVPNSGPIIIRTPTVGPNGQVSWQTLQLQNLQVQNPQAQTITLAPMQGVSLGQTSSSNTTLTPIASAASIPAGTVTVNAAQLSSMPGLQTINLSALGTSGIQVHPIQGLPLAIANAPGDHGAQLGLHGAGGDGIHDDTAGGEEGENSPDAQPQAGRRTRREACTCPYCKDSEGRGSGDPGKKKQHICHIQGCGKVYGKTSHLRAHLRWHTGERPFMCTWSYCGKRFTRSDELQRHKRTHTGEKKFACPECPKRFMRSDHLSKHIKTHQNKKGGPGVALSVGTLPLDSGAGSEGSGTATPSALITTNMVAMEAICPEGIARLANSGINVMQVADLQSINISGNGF

CC1COCc2cc3c(cc21)C(C)(C)C(C)C3(C)C (stereo not drawn)
inactive: [4] | [7] | [9]
active: [1] 164 µM | [2] 73.2 µM | [3] 100 µM | [5] 176 µM | [6] 168 µM | [8] 144 µM | [10] 50.7 µM

CN(Cc1cnc2nc(N)nc(N)c2n1)c1ccc(C(=O)N[C@@H](CCC(=O)O)C(=O)O)cc1
inactive: [1] | [2] | [3] | [4] | [5] | [6] | [7] | [8]

O=C1OC2(c3ccccc31)c1cc(I)c(O)c(I)c1Oc1c2cc(I)c(O)c1I
active: [1] 34.5 µM and 28.1 µM | [10] 20.4 µM and 23.8 µM and 22 µM
inactive: [1] | [2] | [3] | [4] | [5] | [6] | [7] | [8]

CCCCCCOC(=O)c1ccc(O)cc1
active: [1] 51.2 µM | [3] 37.1 µM | [4] 33.4 µM | [9] 50.8 µM | [10] 49.9 µM
inactive: [2] | [5] | [6] | [7] | [8]

CC1CCC(C(=O)O)CC1 (stereo not drawn)
inactive: [1] | [2] | [3] | [4] | [5] | [6] | [7] | [8] | [9] | [10]

Nc1ccc(O)c(C(=O)O)c1
inactive: [1] | [2] | [3] | [4] | [5] | [6] | [7] | [8] | [9] | [10]

Cc1ccccc1C(OCCN(C)C)c1ccccc1 (stereo not drawn)
inactive: [1] | [2] | [3] | [4] | [5] | [6] | [7] | [8] | [9]
active: [4] 48.6 µM

COc1cccc(O)c1
inactive: [1] | [2] | [3] | [4] | [5] | [6] | [7] | [8] | [9] | [10]

CN(CCO)S(=O)(=O)C(F)(F)C(F)(F)C(F)(F)C(F)(F)C(F)(F)C(F)(F)C(F)(F)C(F)(F)F
inactive: [1] | [2] | [3] | [4] | [5] | [6] | [7] | [8] | [9] | [10]

FC(F)(F)C(F)(F)C(F)(F)C(F)(F)I
inactive: [1] | [2] | [3] | [4] | [5] | [6] | [7] | [8] | [9] | [10]

O=CC(F)(F)C(F)(F)C(F)(F)C(F)F
inactive: [1] | [2] | [3] | [4] | [5] | [6] | [7] | [8] | [9] | [10]

CCCCCCCCC(C)=O
inactive: [1] | [2] | [3] | [4] | [5] | [6] | [7] | [8] | [9] | [10]
